# Measured values reported in PubChem BioAssay (NCATS).
# Results filed as inconclusive are left out. The source made the active and inactive calls. Calls follow the shape of the dose curve; as a rule, active = well fitted inhibition curve with a large enough effect; inconclusive = small, poorly fitted or top-dose-only effect; inactive = flat fitted curve, though single readings scatter.
# Assay: qHTS to identify inhibitors of the type 1 interferon - major histocompatibility complex class I in skeletal muscle: primary screen against the NCATS Pharmaceutical Collection (AID 1347407)
# Settings: human skeletal muscle cells, IFN-b-induced MHC-I HiBiT luminescence, 24 h; series mostly up to 45.9 µM; activity change, negative = inhibition: at the top concentration
# Description: Assay Submitter (PI): Travis B. Kinder Ph.D. & James Inglese Ph.D.
# Assay Development and Screening Technology Laboratory (ADST)
# National Center for Advancing Translational Sciences (NCATS), Rockville, MD
# National Institute of Health (NIH), Bethesda, Maryland
# Idiopathic inflammatory myopathies, collectively referred to as myositis, are a group of rare autoimmune diseases characterized by skeletal muscle inflammation, weakness, and usually accompanied by systemic pathologies of the skin, lungs, or vasculature. Current immunosuppressive therapies and glucocorticoids are often not curative and are accompanied by harsh side effects, especially in children with juvenile myositis. We initiated a drug repurposing and development program to identify more targeted, less toxic therapeutics to treat myositis. Although its cause is not known, muscle from a subset of patients have an abundance of the inflammatory type 1 interferon (IFN) and a down-stream product major histocompatibility complex class I (MHC class I), which are both thought to contribute to damage and weakness. We conducted quantitative high throughput screening on 6,576 compounds (4,679 unique) through a series of cell-based assays to identify those that inhibit the IFN-stimulated expression of MHC class I in muscle precursor cells (myoblasts). The compound identification and evaluation strategy utilized a primary screen with reporter-tagged MHC class I in genome-engineered myoblasts, ATP content counter screen for viability, HLA-ABC immunofluorescence secondary screen, and HLA-B RT-qPCR tertiary screen.
# The primary screen utilized CRISPR/Cas9 genome-engineering of immortalized human myoblasts, C25cl48, where a pro-luminescent reporter HiBit was fused to the C-terminus of endogenous MHC class I allele HLA-B*08:01 (HLA-B HiBit myoblasts). HiBit is an 11 amino acid fragment of NanoLuc luminescent reporter (Promega Corporation), and when complexed to the larger LgBit fragment, the reconstituted enzyme produces light in the presence of furimazine substrate (Schwinn et al., 2018). Briefly, HLA-B HiBit myoblasts were plated into 1536-well plates, treated with 4.0 ng/ml human IFN-beta and 2,816 compounds from the NCATS Pharmaceutical Collection (NPC) that contains all drugs approved in the US, EU, and Japan (Huang et al., 2011) in an 8-point, 1:5 titration with a high final concentration of 46 uM. After 24 hrs of treatment, cells were assayed by Nano-Glo HiBiT Lytic Detection System (Promega) and luminescence measured by a ViewLux 1430 Ultra HTS (Perkin Elmer).
# Huang R, Southall N, Wang Y, Yasgar A, Shinn P, Jadhav A, Nguyen D-T, Austin CP. 2011. The NCGC pharmaceutical collection: a comprehensive resource of clinically approved drugs enabling repurposing and chemical genomics. Sci Transl Med 3:80ps16. doi:10.1126/scitranslmed.3001862
# Schwinn MK, Machleidt T, Zimmerman K, Eggers CT, Dixon AS, Hurst R, Hall MP, Encell LP, Binkowski BF, Wood K V. 2018. CRISPR-Mediated Tagging of Endogenous Proteins with a Luminescent Peptide. ACS Chem Biol 13:467-474. doi:10.1021/acschembio.7b00549
# PROTOCOL TABLE (as described by Inglese et al., 2007)
# SEQUENCE No. (e.g., 1, 2, 3, etc.); […] (e.g., Cells, Incubation, Reagent, etc.); VALUE; DESCRIPTION
# 1a; Cells; 5 uL; Use a Multidrop Combi (Thermo Scientific) to seed 350 cells/well into nine Greiner 1536 well white/solid bottom, high base, TC plates in 5 ul/well of iHSKM growth medium (GM) without dexamethasone into columns 1+2. Add metal lids with gas-exchange holes
# 1b; Cells; 5 uL; Use a Multidrop Combi (Thermo Scientific) to seed 350 cells/well into nine Greiner 1536 well white/solid bottom, high base, TC plates in 5 ul/well of iHSKM GM without dexamethasone + 4 ng/ml IFN-b into columns 3 - 48. Add metal lids with gas-exchange holes
# 2; Incubate; 1 hr; Incubate at 37 C, 5% CO2, 95% RH
# […]
# % is scaled to controls: 0 for no effect and ±100 for the full control effect; potency is read from the fitted curve at half-maximal effect.
Structure (SMILES),"activity change, negative = inhibition",Potency
CN(C)c1ccc(O)c2c1C[C@H]1C[C@H]3[C@H](N(C)C)C(=O)C(C(N)=O)=C(O)[C@@]3(O)C(=O)C1=C2O,-2.03% (inactive),
O=C1CCc2ccc(OCCCCN3CCN(c4cccc(Cl)c4Cl)CC3)cc2N1,-16.4% (inactive),
Cc1c(OCC(F)(F)F)ccnc1CS(=O)c1nc2ccccc2[nH]1 (stereo not given),-22.5% (inactive),
COc1cc(Nc2c(C#N)cnc3cc(OCCCN4CCN(C)CC4)c(OC)cc23)c(Cl)cc1Cl,,7.45 µM (active)
Clc1ccc(C(Cn2ccnc2)OCc2ccc(Sc3ccccc3)cc2)c(Cl)c1 (stereo not given),8.19% (inactive),
Cc1nccn1CC1CCc2c(c3ccccc3n2C)C1=O (stereo not given),-9.21% (inactive),
Cc1ncc([N+](=O)[O-])n1CC(C)O (stereo not given),7.59% (inactive),
CN1CCC(=C2c3ccccc3CCc3sccc32)CC1,8.88% (inactive),
O=C(NCC1CCCCN1)c1cc(OCC(F)(F)F)ccc1OCC(F)(F)F (stereo not given),3.76% (inactive),
Cc1cc(=O)oc2cc(O)ccc12,-11.1% (inactive),
C=C(c1ccc(C(=O)O)cc1)c1cc2c(cc1C)C(C)(C)CCC2(C)C,0.548% (inactive),
N[C@@H](Cc1cc(I)c(Oc2cc(I)c(O)c(I)c2)c(I)c1)C(=O)O,0.187% (inactive),
N=C(N)c1ccc2cc(OC(=O)c3ccc(N=C(N)N)cc3)ccc2c1,0.469% (inactive),
CC(S)C(=O)NCC(=O)O (stereo not given),-13% (inactive),
CNC[C@H](O)c1ccc(O)c(O)c1,0.27% [at 19 µM] (inactive),
CCCOc1ccc2nc(NC(=O)OC)[nH]c2c1,-19.8% (inactive),
C=CCc1cc(OC)c(O)c(C(=O)NCCO)c1,-6.09% (inactive),
CCCCCCCCOc1ccccc1C(=O)Nc1ccc(C(=O)OCC[N+](C)(CC)CC)cc1,-27.8% (inactive),
COc1cc(OC)c(C(=O)CCCN2CCCC2)c(OC)c1,2.01% (inactive),
CC(C)C[C@H](NC(=O)[C@H](Cc1ccccc1)NC(=O)c1cnccn1)B(O)O,,0.0745 µM (active)

Structure (SMILES),"activity change, negative = inhibition",Potency
Cc1ccc(S(=O)(=O)NC(=O)NN2CC3CCCC3C2)cc1 (stereo not given),7.9% (inactive),
Cc1cccc(C)c1OCC(=O)N[C@@H](Cc1ccccc1)[C@@H](O)C[C@H](Cc1ccccc1)NC(=O)[C@H](C(C)C)N1CCCNC1=O,-4.33% (inactive),
Oc1ccc(OCc2ccccc2)cc1,-23.9% (inactive),
CN(C)[C@@H](CCOc1cccc2ccccc12)c1ccccc1,-16% (inactive),
CC1=C(C)C(=O)C(C(CCCCCC(=O)O)c2ccccc2)=C(C)C1=O (stereo not given),1.73% (inactive),
Nc1cc(C(Cl)=C(Cl)Cl)c(S(N)(=O)=O)cc1S(N)(=O)=O,4.36% (inactive),
COc1c2occc2cc2ccc(=O)oc12,-6.01% (inactive),
O=C(OC1C[C@H]2CC[C@@H](C1)[N+]21CCCC1)C(O)(c1ccccc1)c1ccccc1 (stereo not given in full),8.94% (inactive),
CC(C)Oc1ccc2c(=O)c(-c3ccccc3)coc2c1,,inactive
Cc1cc(C2CCCCC2)n(O)c(=O)c1,-3.66% (inactive),
Cc1nc2n(c(=O)c1CCN1CCC(c3noc4cc(F)ccc34)CC1)CCCC2,-17.7% (inactive),
CCC1=C(C)CN(C(=O)NCCc2ccc(S(=O)(=O)NC(=O)NC3CCC(C)CC3)cc2)C1=O (stereo not given),20.2% (inactive),
CCCCC(CC)COC(=O)C(C#N)=C(c1ccccc1)c1ccccc1 (stereo not given),-16.9% (inactive),
CN(C)C(=O)COC(=O)Cc1ccc(OC(=O)c2ccc(N=C(N)N)cc2)cc1,9.93% (inactive),
Cn1c(NCCN(CCO)CCCc2ccc([N+](=O)[O-])cc2)cc(=O)n(C)c1=O,-0.474% (inactive),
Cc1ccc(C)c(OCCCC(C)(C)C(=O)O)c1,3.69% (inactive),
O=C(O)c1cn(-c2ccc(F)cc2)c2cc(N3CCNCC3)c(F)cc2c1=O,2.8% [at 19 µM] (inactive),
Nc1ncn([C@H]2C[C@H](O)[C@@H](CO)O2)c(=O)n1,10.1% (inactive),
CCOC(=O)c1c(C)n(C)c2ccc(O)cc12,0.105% (inactive),
CCC(C)(Oc1ccc(C2(c3ccc(OC(C)(CC)C(=O)O)cc3)CCCCC2)cc1)C(=O)O (stereo not given),3.77% (inactive),
